Source: PubChem BioAssay AID2314 (National Center for Advancing Translational Sciences (NCATS), 2010)
Out of some 300,000 compounds screened, about 37,000 (12%) were called active. Cut-off read from the data, not from the text of the source: active = max response mostly above about 13% (no sharp cut-off); inactive = mostly below about 14%. For the sample, actives were picked, then their nearest neighbours and some compounds at random.

Assay: Cycloheximide Counterscreen for Small Molecule Inhibitors of Shiga Toxin; note: read at 38.3 µM for the half of the compounds with a filed dose; 0% is about no effect
Details: cell reporter, cycloheximide protein synthesis inhibition counterscreen; hits give high values

SMILES	max response
CC(C)OC(=O)CN1C(=O)c2ccccc2C1=O	0.757% (inactive)
Cc1cc(C)cc(N(CC(=O)NCCSCc2ccco2)S(C)(=O)=O)c1	-3.57% (inactive)
Cc1nc(N2CCOCC2)nc2c1CCCC2	9.25% (inactive)
CS(=O)(=O)N(C(=O)NC(=O)NC1CCS(=O)(=O)C1)C1CCCCC1 (centres undefined)	-1.14% (inactive)
COc1ccc(C/C(C)=N/NC(=O)c2cc(C)oc2C)cc1	26.5% (active)
O=C(NCCc1ccccc1)c1ccc(OCCOc2ccccc2)cc1	0.57% (inactive)
O=C(Nc1cccc(Br)c1)c1ccc2snnc2c1	26.9% (active)
N#Cc1ccc(OCc2nnc(-c3ccc([N+](=O)[O-])cc3)o2)cc1	-2.49% (inactive)
CNc1ccc(NC(C)=O)cc1[N+](=O)[O-]	-1.59% (inactive)
COc1ccc(C(=O)Nc2sc(C)c(C)c2CN2CCOCC2)cc1	80% (active)
O=C(NC(=S)NC1CCS(=O)(=O)C1)c1cccc([N+](=O)[O-])c1 (centres undefined)	-1.9% (inactive)
O=C(Nc1cccc(Cl)c1)c1cc(S(=O)(=O)N2CCCCC2)c[nH]1	1.01% (inactive)
COc1ccccc1CNS(=O)(=O)c1c(C)[nH]c(C)c1C(=O)N1CCCCC1	11% (inactive)
COc1ccccc1C(=O)Oc1ccc(N2C(=O)CCC2=O)cc1	-4.08% (inactive)
COc1ccc(CCNC(=O)C(=O)NCc2ccccc2C)cc1OC	-2.75% (inactive)
O=C(/C=C/c1ccc(Cl)c([N+](=O)[O-])c1)c1cccnc1	9.23% (inactive)
Cc1n[nH]c(=O)n1-c1ccc(Oc2ccccc2)cc1	16.2% (active)
Cc1ccc(S(=O)(=O)CC(=O)NC(C)c2ccccc2)cc1 (centres undefined)	-0.898% (inactive)
CN1CCN(CCCCOc2cccc3ccccc23)CC1	2.51% (inactive)
Cc1ccc(S(=O)(=O)N2CCN(c3ccccc3)CC2)cc1C	-2.26% (inactive)
O=C(CN1CCN(c2ccc(F)cc2)CC1)Nc1cccc(C(F)(F)F)c1	11.8% (inactive)
CCOC(=O)C1CCN(S(=O)(=O)c2ccc3c(c2)N(C)C(=O)CC(=O)N3C)CC1	-2.95% (inactive)

SMILES	max response
O=C(NCc1cccc(Cl)c1)C1CCC(=O)N(C2CC2)C1 (centres undefined)	0.588% (inactive)
CNC(=O)/C(C#N)=C/c1c(F)cccc1Cl	15.7% (active)
Cc1ccc2c(c1)N(CC(=O)N1CCCC(C)C1)C(=O)CO2 (centres undefined)	-3.96% (inactive)
Cc1nc(N2CCCCC2)sc1C=O	-2.42% (inactive)
COc1ccc(C(=O)COC(=O)Cn2cnc3c2c(=O)n(C)c(=O)n3C)c(OC)c1	-1.6% (inactive)
Cc1ccc(N2CCN(c3ccc([N+](=O)[O-])cn3)CC2)c(C)c1	-4.64% (inactive)
c1ccc(Cc2ccc(OCCn3ccnc3)cc2)cc1	12% (inactive)
CSc1ccccc1NC(=O)CN(C)CC(=O)Nc1cccc(Br)c1	1.62% (inactive)
COc1cccc(Oc2ccc(N)cc2)c1	19.4% (active)
COc1cc(C2C(N3C(=O)c4ccccc4C3=O)C(=O)N2c2ccc(C)c(C)c2)cc(OC)c1OC (centres undefined)	-1.4% (inactive)
O=C(c1ccc(F)cc1)c1c[nH]c(C(=O)NCc2cccnc2)c1	0.811% (inactive)
COc1ccc(Cn2c(-c3ccc(Cl)cc3)c[n+]3ccccc23)cc1	50.5% (active)
COc1ccc2c(C)c(CCC(=O)NC3CC3)c(=O)oc2c1C	9.57% (inactive)
O=C(NCc1ccccn1)C1CCN(S(=O)(=O)c2ccc(Br)cc2)CC1	5.38% (inactive)
COc1ccc(NS(=O)(=O)c2ccc(NC(=O)c3ccc(N(C)S(C)(=O)=O)cc3)cc2)cc1	-6.86% (inactive)
CCOc1ccc(NC(=O)c2nc(SCC)ncc2Cl)cc1	-5.84% (inactive)
O=C(Nc1ccc(Br)cn1)C1CCN(S(=O)(=O)c2cccs2)CC1	2.63% (inactive)
CN(C)c1ccc(-n2cccc2/C=N/n2cnnc2)cc1	36.3% (active)
Cc1nc(-c2ccc(Cl)cc2)sc1C(=O)CBr	24.4% (active)
COc1ccc(-c2cc(C(=O)NC(C(=O)O)C(C)C)c(C)o2)cc1OC (centres undefined)	28.2% (active)
CCc1ccc(/C=N/NC(=O)c2nnn(-c3nonc3N)c2CN2CCc3ccccc32)cc1	1.36% (inactive)
Cn1nnc2cc(C(=O)NCCC3=CCCCC3)ccc21	36.9% (active)

SMILES	max response
COc1cc2c3c(c1)/C(=C1/SC(=S)NC1=O)C(=O)N3C(C)(C)C=C2C	-0.91% (inactive)
CCOc1ccc(C(=O)COC(=O)c2ccc(-n3cnnn3)cc2)cc1	1.17% (inactive)
Cc1ccc2c(C)c(C(=O)N(C)Cc3ccncn3)oc2c1C	-3.14% (inactive)
CSc1cccc(NC(=O)CN2C(=O)COc3ccc(S(=O)(=O)N4CCOCC4)cc32)c1	-0.43% (inactive)
O=C(NNC(=O)C(O)c1ccccc1)NC1CCCCC1 (centres undefined)	-2.85% (inactive)
Cc1cc(/C=C2/SC(=O)N(CC(=O)OC(C)C)C2=O)c(C)n1C	44% (active)
Cc1cccc(CCNS(=O)(=O)c2ccc3c(c2)NC(=O)CO3)c1	-8.72% (inactive)
Cc1ccccc1OCc1nnc(SCC(=O)N2c3ccccc3Sc3ccc(Cl)cc32)o1	-2.04% (inactive)
Cc1cccc(NC(=O)c2ccc3c(=O)n(CC4CCCO4)c(=S)[nH]c3c2)c1 (centres undefined)	10.1% (inactive)
CCn1cc(C(=O)N2CC(C)CC(C)C2)c(=O)c2cc(S(=O)(=O)N3CCCC3)ccc21 (centres undefined)	-2.89% (inactive)
COCCCNc1nc2c(-c3cccc(C)c3)nnn2c2ccc(Cl)cc12	11.5% (active)
COc1ccc(C2=NS(=O)(=O)N(C)C(C(=O)NC(C)c3ccccc3)=C2)cc1 (centres undefined)	-2.97% (inactive)
C[C@@H]1C(c2ccc(F)cc2)=NN(c2ccc(Br)cc2)[C@H]1C(=O)N1CCOC1=O	-1.82% (inactive)
Cc1cccc(NC(=O)c2nc(S(=O)(=O)Cc3ccccc3)ncc2Cl)c1	29% (active)
CS(=O)(=O)c1ccc2nc(NC(=O)c3ccc(N4CCCC4=O)cc3)sc2c1	-2.38% (inactive)
COC(=O)C1=CN(Cc2ccc(OC)cc2)C=C(C(=O)OC)C1c1ccc(O)c(OC)c1	-3.7% (inactive)
Cc1ccc(SCC(=O)Nc2ccc3c(c2)OCCO3)cc1	73.6% (active)
CC(=O)c1ccc(NC(=O)C(C)N(C)CC(=O)Nc2ccccc2Cl)cc1 (centres undefined)	5.03% (inactive)
COc1ccc(Cc2nnnn2CC(=O)O)cc1	-1.14% (inactive)
Cc1ccc(Cc2cnc(NC(=O)/C(C#N)=C/c3ccc(-c4cccc([N+](=O)[O-])c4)o3)s2)cc1	-0.479% (inactive)
